Screening data deposited in PubChem by National Center for Advancing Translational Sciences (NCATS).
JMJD2A Tudor = inhibitors of human JMJD2A Tudor domain; AlphaScreen JMJD2A-Tudor / H3K4me3 peptide binding; Potency, µM (top dose mostly 114 µM), inactives show top-dose activity change, negative = inhibition, most hits filed as inhibitors; 4.4% of 390,000 active; AID 504339; further: potency means the concentration at half of the fitted maximal effect; on the % scale 0 is the no-effect control and ±100 the full control effect; nearly all actives have a fitted effect of over 50% in size
BAZ2B inh = inhibitors of human BAZ2B bromodomain; Q9UIF8; AlphaScreen BAZ2B-H3K14Ac peptide displacement; Potency, µM (highest dose often 114 µM), for the others: at the highest dose activity change, negative = inhibition, usual class: inhibitors; 4.4% of 360,000 active; AID 504333; further: potency means the concentration at half of the fitted maximal effect; on the % scale 0 is the no-effect control and ±100 the full control effect; nearly all actives have a fitted effect of over 60% in size
Target sequence (Q9UIF8 whole entry, looked up): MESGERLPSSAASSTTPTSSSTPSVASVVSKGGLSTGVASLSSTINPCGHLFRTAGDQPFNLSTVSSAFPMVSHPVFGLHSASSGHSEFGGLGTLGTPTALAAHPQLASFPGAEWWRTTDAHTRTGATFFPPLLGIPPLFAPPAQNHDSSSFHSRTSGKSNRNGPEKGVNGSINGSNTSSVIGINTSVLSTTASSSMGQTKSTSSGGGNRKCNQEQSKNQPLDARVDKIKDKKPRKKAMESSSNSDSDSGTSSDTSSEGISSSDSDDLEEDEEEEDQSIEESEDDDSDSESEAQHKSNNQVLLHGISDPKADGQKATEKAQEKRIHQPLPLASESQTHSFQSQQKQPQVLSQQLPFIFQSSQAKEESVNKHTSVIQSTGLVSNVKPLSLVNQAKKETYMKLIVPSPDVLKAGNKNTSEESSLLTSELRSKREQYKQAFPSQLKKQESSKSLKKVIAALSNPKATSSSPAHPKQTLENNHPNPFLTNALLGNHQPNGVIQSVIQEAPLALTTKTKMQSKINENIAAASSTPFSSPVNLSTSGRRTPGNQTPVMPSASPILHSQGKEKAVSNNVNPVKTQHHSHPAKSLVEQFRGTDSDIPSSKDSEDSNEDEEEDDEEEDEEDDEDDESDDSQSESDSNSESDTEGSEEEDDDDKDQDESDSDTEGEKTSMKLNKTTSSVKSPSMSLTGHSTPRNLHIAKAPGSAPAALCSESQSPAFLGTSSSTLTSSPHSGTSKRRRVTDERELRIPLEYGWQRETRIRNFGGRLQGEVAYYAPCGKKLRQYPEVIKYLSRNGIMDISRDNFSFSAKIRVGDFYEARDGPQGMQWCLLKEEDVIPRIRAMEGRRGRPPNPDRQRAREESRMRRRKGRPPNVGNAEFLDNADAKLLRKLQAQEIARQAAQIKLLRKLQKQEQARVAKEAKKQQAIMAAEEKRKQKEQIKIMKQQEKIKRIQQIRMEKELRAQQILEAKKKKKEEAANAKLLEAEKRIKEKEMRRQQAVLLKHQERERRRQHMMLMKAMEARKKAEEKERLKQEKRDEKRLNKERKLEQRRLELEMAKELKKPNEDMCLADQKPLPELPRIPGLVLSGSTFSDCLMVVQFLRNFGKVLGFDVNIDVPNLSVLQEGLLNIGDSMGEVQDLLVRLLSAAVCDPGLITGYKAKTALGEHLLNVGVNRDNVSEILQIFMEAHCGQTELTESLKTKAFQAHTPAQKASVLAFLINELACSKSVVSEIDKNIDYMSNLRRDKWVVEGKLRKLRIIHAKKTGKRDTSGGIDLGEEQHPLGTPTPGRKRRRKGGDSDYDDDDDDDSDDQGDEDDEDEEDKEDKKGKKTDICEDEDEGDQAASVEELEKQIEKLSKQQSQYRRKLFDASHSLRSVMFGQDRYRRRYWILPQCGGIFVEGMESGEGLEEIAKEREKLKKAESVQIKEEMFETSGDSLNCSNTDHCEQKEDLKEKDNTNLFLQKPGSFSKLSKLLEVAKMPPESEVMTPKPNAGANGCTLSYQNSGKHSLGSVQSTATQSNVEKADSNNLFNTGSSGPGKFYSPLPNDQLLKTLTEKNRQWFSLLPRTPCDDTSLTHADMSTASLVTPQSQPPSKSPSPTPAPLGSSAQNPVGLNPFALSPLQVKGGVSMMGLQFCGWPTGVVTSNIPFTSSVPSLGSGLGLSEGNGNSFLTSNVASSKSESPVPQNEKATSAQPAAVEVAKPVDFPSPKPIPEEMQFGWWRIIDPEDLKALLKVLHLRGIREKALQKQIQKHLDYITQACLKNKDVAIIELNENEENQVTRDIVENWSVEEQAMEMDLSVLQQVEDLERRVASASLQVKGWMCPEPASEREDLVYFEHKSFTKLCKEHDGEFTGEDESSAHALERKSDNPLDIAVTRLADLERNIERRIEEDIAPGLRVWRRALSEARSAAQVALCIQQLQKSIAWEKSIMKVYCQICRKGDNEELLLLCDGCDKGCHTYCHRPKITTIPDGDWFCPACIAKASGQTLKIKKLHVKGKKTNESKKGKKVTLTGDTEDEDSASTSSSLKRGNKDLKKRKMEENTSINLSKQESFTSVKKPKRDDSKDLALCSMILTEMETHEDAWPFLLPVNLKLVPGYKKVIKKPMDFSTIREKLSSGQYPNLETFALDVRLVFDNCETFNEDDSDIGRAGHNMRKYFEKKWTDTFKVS
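In this displacement format the biotinylated H3(5-23) peptide acetylated at Lys14 serves as ligand at 50 nM, with BAZ2B at 50 nM in PBS pH 7.4 containing 0.01% Tween-20. Donor and acceptor beads are 10 ug/mL final.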
PLK1 PBD inh = blocks phosphopeptide binding to human PLK1 polo-box domain; P53350; Plk1 PBD binding of FITC phosphopeptide, fluorescence polarization; Potency, µM, for inactives: max response, negative = inhibition, usual class: inhibitors; 2.8% of 360,000 active; AID 720504; further: potency means the concentration at half of the fitted maximal effect; series mostly up to about 57 µM; on the % scale 0 is the no-effect control and ±100 the full control effect; nearly all actives have a fitted effect of over 65% in size
KAT2A inh = inhibitors of human GCN5L2 histone acetyltransferase. 0.21% of 390,000 active. AID 504327. Q92830. GCN5L2 HAT assay, ThioGlo1 CoA-SH fluorescence. Potency, µM (doses to about 58.9 µM), without a hit: at the top dose activity change, negative = inhibition, usual class: inhibitors; further: potency means the concentration at half of the fitted maximal effect; on the % scale 0 is the no-effect control and ±100 the full control effect
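GCN5L2 (20 nM) in 50mM HEPES pH 7.5, 0.1mM EDTA, 0.01% Tween-20 preincubated 15 min with compounds at room temperature. Reaction started with H3(1-25) 75uM, acetyl-CoA 70uM, ThioGlo1 50uM; CoA-thiol fluorescence (Ex340/Em540) read at 0 and 20 min.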
PI5P4Ka inh = blocks human PI5P4K alpha kinase activity. P48426. PI5P4Kalpha enzyme, ADP-Glo luminescence, 60 min; stronger effect = lower value. max response, %. 1.2% of 330,000 active. AID 652105; active means max response of -50% or lower; inconclusive means between -30% and -50%; inactive means -30% or higher; further: value at the top dose of about 77 µM; on the % scale 0 is the no-effect control and ±100 the full control effect
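ADP-Glo luminescence end-point read after a 60 min room-temperature kinase reaction of PI5P4Kalpha plus substrate, initiated with ATP at 5 microM final. Buffer: 0.038 M HEPES pH 7.4, EGTA, 0.1% CHAPS, 5% DMSO.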
HP1b binding inh = blocks HP1-beta chromodomain binding to methylated histone tails | P83916 | 0.56% of 390,000 active | Potency, µM (titrated, usually from 114 µM), for the others: at the highest dose activity change, negative = inhibition, most hits filed as inhibitors | AlphaScreen HP1-beta / biotin-H3K9me3 peptide binding; further: potency means the concentration at half of the fitted maximal effect; nearly all actives have a fitted effect of over 70% in size
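HP1-beta protein (50 nM final) preincubated 30 min at room temperature with biotinylated H3(1-18)K9me3 peptide (50 nM) in PBS pH 7.4, 0.01% Tween-20, then compound added for 30 min. AlphaScreen streptavidin donor/nickel chelate acceptor beads (10 ug/mL final), 30 min dark, luminescence read.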
* = called active by the depositor; [ ] = another dose, or the depositor's remark. Sampled rows, rich in hits. Any-hit rate of the full collection: about 7%. Unless noted, the call rests on the fitted dose curve; in most records, active means well fitted curve in the direction sought with a large enough effect; inconclusive means small, poorly fitted or top-dose-only effect, or another doubt; inactive means no such curve, though single readings can be large; an effect the other way counts as inactive or inconclusive.

What do the screens show for `Cc1ccc(O)c(N=Nc2ccc(S(=O)(=O)N3CCOCC3)cc2)c1`?
JMJD2A Tudor: 14µM*; BAZ2B inh: 8.9µM*; PLK1 PBD inh: -6%; KAT2A inh: -13%; PI5P4Ka inh: -8; HP1b binding inh: inconclusive

What do the screens show for `CC(C)(C)NCCOCCOc1ccccc1-c1ccccc1`?
JMJD2A Tudor: 1.8µM*; BAZ2B inh: 22µM*; PLK1 PBD inh: -7%; KAT2A inh: -6%; PI5P4Ka inh: 5; HP1b binding inh: 22µM*

How did O=C1C(=O)N(CCN2CCOCC2)C(c2ccc([N+](=O)[O-])cc2)/C1=C(/O)c1ccc2c(c1)OCO2 (stereo not drawn) do in these assays?
JMJD2A Tudor: 25µM*; BAZ2B inh: -11%; PLK1 PBD inh: inconclusive; KAT2A inh: -6%; PI5P4Ka inh: 1; HP1b binding inh: 21%

Results for O=C1C(=O)c2ncccc2-c2cccnc21 ?
KAT2A inh: -7%

What do the screens show for `NS(=O)(=O)c1ccc(NC(=O)CSC2CCCCC2)cc1`?
JMJD2A Tudor: 28µM*; BAZ2B inh: -1%; PLK1 PBD inh: 30µM*; KAT2A inh: 11%; PI5P4Ka inh: -14; HP1b binding inh: -18%

Results for CN(C)c1ccc2nc3c(=O)[nH]c(=O)nc-3n(CC(O)C(O)C(O)CO)c2c1 (stereo not drawn) ?
JMJD2A Tudor: -30%; BAZ2B inh: 40µM*; PLK1 PBD inh: -1%; KAT2A inh: -12%; PI5P4Ka inh: -29; HP1b binding inh: inconclusive

What do the screens show for `CC(c1ccccc1)C1C(C#N)=C(N)SC(N)=C1C#N` (stereo not drawn)?
JMJD2A Tudor: inconclusive; BAZ2B inh: 12%; PLK1 PBD inh: -27%; KAT2A inh: -6%; PI5P4Ka inh: inconclusive; HP1b binding inh: 23%

How did CCOC(=O)c1c[nH]c2c(Cl)c(Cl)ccc2c1=O do in these assays?
JMJD2A Tudor: inconclusive; BAZ2B inh: 0%; PLK1 PBD inh: 27µM*; KAT2A inh: 4%; PI5P4Ka inh: -1; HP1b binding inh: inconclusive

How did Cc1csc2nc(COC(=O)c3ccc(NC(=O)c4ccccc4Br)cc3)cc(=O)n12 do in these assays?
JMJD2A Tudor: -19%; BAZ2B inh: -4%; KAT2A inh: -2%; HP1b binding inh: 22%

Results for C=CCNCCOCCOc1ccccc1-c1ccccc1 ?
JMJD2A Tudor: 50µM*; BAZ2B inh: 79µM*; PLK1 PBD inh: -8%; KAT2A inh: -8%; PI5P4Ka inh: 1; HP1b binding inh: -26%

What do the screens show for `COc1ccc(C(=O)NCCN2C(=O)S/C(=C\c3cccnc3)C2=O)cc1[N+](=O)[O-]`?
JMJD2A Tudor: -15%; BAZ2B inh: -3%; PLK1 PBD inh: -21%; KAT2A inh: inconclusive; PI5P4Ka inh: 3; HP1b binding inh: 31%

What do the screens show for `CCOc1ccc(C(=S)N2CCOCC2)cc1`?
JMJD2A Tudor: -4%; BAZ2B inh: 6%; PLK1 PBD inh: -6%; KAT2A inh: -2%; PI5P4Ka inh: 1; HP1b binding inh: 9%

What do the screens show for `COc1ccc(NC(=O)C2=C(C)Nc3nc(CCCO)nn3C2c2ccc(O)cc2)cc1` (stereo not drawn)?
JMJD2A Tudor: -19%; BAZ2B inh: 0%; KAT2A inh: -2%; HP1b binding inh: 26%

What do the screens show for `O=C1C2(CCCC13COC(c1ccc(O)cc1)OC3)COC(c1ccc(O)cc1)OC2` (stereo not drawn)?
JMJD2A Tudor: inconclusive; BAZ2B inh: 0%; PLK1 PBD inh: 30µM*; KAT2A inh: -20%; PI5P4Ka inh: -7; HP1b binding inh: 14%

Results for O=C(O)c1ccc(N2C(=O)/C(=C/C=C/c3ccccc3)SC2=S)cc1 ?
JMJD2A Tudor: inconclusive; BAZ2B inh: inconclusive; PLK1 PBD inh: 27µM*; KAT2A inh: -2%; PI5P4Ka inh: -26; HP1b binding inh: -14%

How did CCCNC(=O)C1(C)CCCN(Cc2ccc(-c3ccccn3)cc2)C1 (stereo not drawn) do in these assays?
PLK1 PBD inh: -24%; PI5P4Ka inh: 4

Results for C#CCOCCOCCOCCNc1nc(N2CCN(C(=O)C([C@@H](C)CC)n3cc(C(N)Cc4ccc(O)cc4)nn3)CC2)nc(N2CCN(C(=O)[C@H](CCC(=O)O)n3cc(C(N)CC(C)C)nn3)CC2)n1 (stereo partly drawn) ?
JMJD2A Tudor: 56µM*; BAZ2B inh: 50µM*; PLK1 PBD inh: -8%; KAT2A inh: 5%; PI5P4Ka inh: 6; HP1b binding inh: 53%

Results for CC(=O)Nc1cccc(-c2cccc3nccn23)c1 ?
PLK1 PBD inh: 4%; PI5P4Ka inh: -1

Results for CCSC1=N/C(=C\c2cccc(F)c2)C(=O)S1 ?
JMJD2A Tudor: -24%; BAZ2B inh: 8%; PLK1 PBD inh: -6%; KAT2A inh: -2%; PI5P4Ka inh: 12; HP1b binding inh: 19%

What do the screens show for `O=C(c1cc2ccccc2cc1O)N1CCN(c2ccc([N+](=O)[O-])cc2)CC1`?
JMJD2A Tudor: -30%; BAZ2B inh: -26%; PLK1 PBD inh: -9%; KAT2A inh: -7%; PI5P4Ka inh: -3; HP1b binding inh: 2%

What do the screens show for `CCC1CCCCN1C(=S)NC(=O)c1ccc([N+](=O)[O-])cc1` (stereo not drawn)?
JMJD2A Tudor: inconclusive; BAZ2B inh: 71µM*; PLK1 PBD inh: -11%; KAT2A inh: -1%; PI5P4Ka inh: -4; HP1b binding inh: -13%

Results for COCCCNC(=O)C(=O)NCCCOC(C)C ?
JMJD2A Tudor: 5.6µM*; BAZ2B inh: -2%; PLK1 PBD inh: -11%; KAT2A inh: -2%; PI5P4Ka inh: 1; HP1b binding inh: 35%

Results for Cc1onc(-c2ccccc2)c1C(=O)Nc1sc2c(c1C#N)CCC(C)C2 (stereo not drawn) ?
JMJD2A Tudor: -21%; BAZ2B inh: -9%; PLK1 PBD inh: -6%; KAT2A inh: -7%; HP1b binding inh: 27%

What do the screens show for `CC(C)N(CCNCC(O)COc1ccc(C(C)(C)c2ccccc2)cc1)C(C)C` (stereo not drawn)?
JMJD2A Tudor: 5.6µM*; BAZ2B inh: 50µM*; PLK1 PBD inh: -1%; KAT2A inh: 1%; PI5P4Ka inh: 21; HP1b binding inh: -14%

Results for CC1NC(=O)C(N)CNC(=O)C(C2CCN=C(N)N2)NC(=O)/C(=C/NC(N)=O)NC(=O)C(CNC(=O)CC(N)CCCN)NC1=O (stereo not drawn) ?
KAT2A inh: -3%

How did Cc1c(CCOC(=O)c2ccccc2)sc[n+]1Cc1ccccc1 do in these assays?
JMJD2A Tudor: -5%; BAZ2B inh: 3%; PLK1 PBD inh: -2%; KAT2A inh: -1%; PI5P4Ka inh: 4; HP1b binding inh: 54%

Results for O=[N+]([O-])c1ccc2c3n([n+]([O-])c2c1)CCN=C3c1ccc(Cl)cc1 ?
JMJD2A Tudor: inconclusive; BAZ2B inh: 50µM*; PLK1 PBD inh: -8%; KAT2A inh: -6%; PI5P4Ka inh: inconclusive; HP1b binding inh: 1%

Results for O=C(Cc1ccccc1)NC(NNc1ccccc1)(C(F)(F)F)C(F)(F)F ?
JMJD2A Tudor: inconclusive; BAZ2B inh: 6%; PLK1 PBD inh: 27µM*; KAT2A inh: -8%; PI5P4Ka inh: -7; HP1b binding inh: inconclusive

How did C#CCOCCOCCOCCNc1nc(N2CCN(C(=O)CCCCCCCCCCNC(=O)[C@@H](CCSC)n3cc(CCO)nn3)CC2)nc(N2CCN(C(=O)CCCCCCCCCCNC(=O)[C@H](CCCN=C(N)N)n3cc(C[C@@H](C)CC)nn3)CC2)n1 do in these assays?
JMJD2A Tudor: 45µM*; BAZ2B inh: 50µM*; PLK1 PBD inh: 15%; KAT2A inh: -6%; PI5P4Ka inh: -79*; HP1b binding inh: -32%
